# From ChEMBL document CHEMBL3988442, “University of Dundee, Small-Polar-MMV Screening Library” (2021)
# For part of these data: Results with a measured potency or affinity are listed apart.
# What was measured:
# Parameters in all cases: scale not given: direction of the effect not stated beside the values
# [1] = molecular target: Protein translocase subunit SecA (Escherichia coli (strain K12)) (UniProt P10408); test: Assay to Identify E. coli SecA ATPase Inhibitors; format: functional; conditions: 30 µM
# [2] = molecular target: T1, Ubiquitin-activating enzyme e1, putative (Leishmania donovani (strain BPK282A1)) (UniProt E9BSI1); test: Leishmania donovani Ubiquitin Activating Enzyme (LdE1); format: functional; conditions: 30 µM
# T1 sequence (whole entry): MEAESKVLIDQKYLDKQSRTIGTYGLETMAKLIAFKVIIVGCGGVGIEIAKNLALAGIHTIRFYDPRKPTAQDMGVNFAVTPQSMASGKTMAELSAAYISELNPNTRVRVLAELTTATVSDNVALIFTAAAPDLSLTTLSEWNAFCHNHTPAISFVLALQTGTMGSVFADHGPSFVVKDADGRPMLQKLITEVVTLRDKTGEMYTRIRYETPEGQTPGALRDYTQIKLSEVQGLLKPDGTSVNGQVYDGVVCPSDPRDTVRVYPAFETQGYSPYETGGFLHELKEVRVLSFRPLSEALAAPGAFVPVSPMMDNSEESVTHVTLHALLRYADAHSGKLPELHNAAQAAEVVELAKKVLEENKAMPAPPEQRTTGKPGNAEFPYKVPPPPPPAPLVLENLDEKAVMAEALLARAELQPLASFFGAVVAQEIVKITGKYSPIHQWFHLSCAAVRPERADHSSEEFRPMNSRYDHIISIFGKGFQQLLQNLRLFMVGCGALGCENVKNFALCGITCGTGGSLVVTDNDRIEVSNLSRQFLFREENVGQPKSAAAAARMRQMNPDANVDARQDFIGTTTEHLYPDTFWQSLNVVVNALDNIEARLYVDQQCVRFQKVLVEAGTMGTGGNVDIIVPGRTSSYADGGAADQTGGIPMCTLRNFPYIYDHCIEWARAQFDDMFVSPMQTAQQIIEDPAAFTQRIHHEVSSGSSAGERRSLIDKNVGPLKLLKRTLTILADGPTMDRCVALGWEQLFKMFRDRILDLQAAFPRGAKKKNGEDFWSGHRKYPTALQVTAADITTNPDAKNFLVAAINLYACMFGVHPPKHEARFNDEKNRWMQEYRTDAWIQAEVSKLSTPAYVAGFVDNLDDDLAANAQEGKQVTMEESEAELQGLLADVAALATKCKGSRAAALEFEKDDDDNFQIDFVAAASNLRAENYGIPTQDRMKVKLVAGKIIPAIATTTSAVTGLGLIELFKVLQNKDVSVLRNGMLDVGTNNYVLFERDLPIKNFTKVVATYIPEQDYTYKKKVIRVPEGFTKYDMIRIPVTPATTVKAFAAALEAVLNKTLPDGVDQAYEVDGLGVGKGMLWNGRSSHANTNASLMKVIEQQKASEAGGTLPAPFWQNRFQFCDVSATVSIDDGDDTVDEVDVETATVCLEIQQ
# [3] = molecular target: Sialic acid-binding Ig-like lectin 9 (Homo sapiens) (UniProt Q9Y336); test: Hs-Siglec9 ALPHAscreen SOP 20170721; conditions: 10 µM
# Trypanosoma cruzi = test: Trypanosoma cruzi phosphomannomutase and mannose-1-phosphate guanylyltransferase assay; format: functional; conditions: 10 µM
# [4] = molecular target: T2, Arginase-2, mitochondrial (Homo sapiens) (UniProt P78540); test: in vitro enzyme assay to detect the production of urea directly proportional to the activity of Arginase II; format: functional; conditions: 33.3 µM; further: in the data most compounds retested in dose-response had high values
# T2 sequence (whole entry): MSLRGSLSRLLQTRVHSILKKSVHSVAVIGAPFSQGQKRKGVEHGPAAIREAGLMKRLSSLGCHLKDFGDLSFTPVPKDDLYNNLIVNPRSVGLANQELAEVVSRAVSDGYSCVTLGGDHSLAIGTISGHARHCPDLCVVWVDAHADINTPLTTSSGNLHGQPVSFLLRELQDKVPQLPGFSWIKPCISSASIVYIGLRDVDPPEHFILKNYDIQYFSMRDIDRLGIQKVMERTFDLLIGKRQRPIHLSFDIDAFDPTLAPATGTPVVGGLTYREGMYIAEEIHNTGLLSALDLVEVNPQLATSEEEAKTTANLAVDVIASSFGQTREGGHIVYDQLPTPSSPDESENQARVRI
# [5] = molecular target: T3, Proteasome subunit beta (Trypanosoma cruzi) (UniProt O96673); test: Trypanosoma cruzi proteasome chymotrypsin-like activity (TcProtChymo) assay.; further: in the data most compounds retested in dose-response had high values; format: functional; conditions: 9.37 µM
# T3 sequence (whole entry): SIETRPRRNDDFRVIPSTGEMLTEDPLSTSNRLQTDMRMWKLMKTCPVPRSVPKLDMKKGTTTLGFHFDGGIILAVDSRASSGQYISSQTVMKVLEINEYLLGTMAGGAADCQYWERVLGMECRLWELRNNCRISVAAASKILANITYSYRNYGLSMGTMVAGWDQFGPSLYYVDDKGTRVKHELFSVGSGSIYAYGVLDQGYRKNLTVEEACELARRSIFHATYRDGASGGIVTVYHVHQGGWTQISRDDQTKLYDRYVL
# Homo sapiens = species on record: Homo sapiens; test: To identify inhibition of the IFN signalling (Jak-Stat) pathway via expression of an eGFP reporter gene under the control of an IFN-stimulated response element (ISRE) containing MxA promoter.; format: functional; conditions: 30 µM
# [6] = molecular target: T4, Tyrosyl-tRNA synthetase, putative (Trypanosoma cruzi (strain CL Brener)) (UniProt Q4DSP6); test: Trypanosoma cruzi tyrosyl tRNA synthetase (TcYRS) _High Tyrosine SOP; format: functional; conditions: 30 µM; further: in the data most compounds retested in dose-response had high values
# T4 sequence (whole entry): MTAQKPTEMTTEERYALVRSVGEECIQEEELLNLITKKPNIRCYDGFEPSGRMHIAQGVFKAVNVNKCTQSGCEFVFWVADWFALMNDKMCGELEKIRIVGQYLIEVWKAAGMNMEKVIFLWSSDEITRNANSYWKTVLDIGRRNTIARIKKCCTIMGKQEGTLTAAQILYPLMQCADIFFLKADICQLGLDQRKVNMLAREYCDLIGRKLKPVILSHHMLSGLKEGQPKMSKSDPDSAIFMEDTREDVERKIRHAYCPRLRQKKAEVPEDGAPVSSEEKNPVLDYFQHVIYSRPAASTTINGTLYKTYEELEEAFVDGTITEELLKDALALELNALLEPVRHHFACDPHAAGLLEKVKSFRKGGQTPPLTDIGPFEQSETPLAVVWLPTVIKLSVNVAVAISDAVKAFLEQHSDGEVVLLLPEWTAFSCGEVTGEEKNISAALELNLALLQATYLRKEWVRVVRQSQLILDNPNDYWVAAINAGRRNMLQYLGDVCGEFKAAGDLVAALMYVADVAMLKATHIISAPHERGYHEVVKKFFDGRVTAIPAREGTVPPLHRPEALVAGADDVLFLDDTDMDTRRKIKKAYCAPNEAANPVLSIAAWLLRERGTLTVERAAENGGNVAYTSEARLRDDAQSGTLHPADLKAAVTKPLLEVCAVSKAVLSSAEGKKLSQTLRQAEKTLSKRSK
# [7] = molecular target: T4, Tyrosyl-tRNA synthetase, putative (Trypanosoma cruzi (strain CL Brener)); test: Trypanosoma cruzi tyrosyl tRNA synthetase (TcYRS) SOP; format: functional; conditions: 30 µM
# [8] = molecular target: Chromo domain-containing protein 1 (Saccharomyces cerevisiae (strain ATCC 204508 / S288c) (Baker's yeast)) (UniProt P32657); test: ScCHD-1 Enzyme Inhibition Assay; format: functional; conditions: 30 µM; further: in the data most compounds retested in dose-response had high values
# Chromo domain-containing protein 1 (Saccharomyces cerevisiae (strain ATCC 204508 / S288c) (Baker's yeast)), sequence (P32657 whole entry, the tested form may be a part): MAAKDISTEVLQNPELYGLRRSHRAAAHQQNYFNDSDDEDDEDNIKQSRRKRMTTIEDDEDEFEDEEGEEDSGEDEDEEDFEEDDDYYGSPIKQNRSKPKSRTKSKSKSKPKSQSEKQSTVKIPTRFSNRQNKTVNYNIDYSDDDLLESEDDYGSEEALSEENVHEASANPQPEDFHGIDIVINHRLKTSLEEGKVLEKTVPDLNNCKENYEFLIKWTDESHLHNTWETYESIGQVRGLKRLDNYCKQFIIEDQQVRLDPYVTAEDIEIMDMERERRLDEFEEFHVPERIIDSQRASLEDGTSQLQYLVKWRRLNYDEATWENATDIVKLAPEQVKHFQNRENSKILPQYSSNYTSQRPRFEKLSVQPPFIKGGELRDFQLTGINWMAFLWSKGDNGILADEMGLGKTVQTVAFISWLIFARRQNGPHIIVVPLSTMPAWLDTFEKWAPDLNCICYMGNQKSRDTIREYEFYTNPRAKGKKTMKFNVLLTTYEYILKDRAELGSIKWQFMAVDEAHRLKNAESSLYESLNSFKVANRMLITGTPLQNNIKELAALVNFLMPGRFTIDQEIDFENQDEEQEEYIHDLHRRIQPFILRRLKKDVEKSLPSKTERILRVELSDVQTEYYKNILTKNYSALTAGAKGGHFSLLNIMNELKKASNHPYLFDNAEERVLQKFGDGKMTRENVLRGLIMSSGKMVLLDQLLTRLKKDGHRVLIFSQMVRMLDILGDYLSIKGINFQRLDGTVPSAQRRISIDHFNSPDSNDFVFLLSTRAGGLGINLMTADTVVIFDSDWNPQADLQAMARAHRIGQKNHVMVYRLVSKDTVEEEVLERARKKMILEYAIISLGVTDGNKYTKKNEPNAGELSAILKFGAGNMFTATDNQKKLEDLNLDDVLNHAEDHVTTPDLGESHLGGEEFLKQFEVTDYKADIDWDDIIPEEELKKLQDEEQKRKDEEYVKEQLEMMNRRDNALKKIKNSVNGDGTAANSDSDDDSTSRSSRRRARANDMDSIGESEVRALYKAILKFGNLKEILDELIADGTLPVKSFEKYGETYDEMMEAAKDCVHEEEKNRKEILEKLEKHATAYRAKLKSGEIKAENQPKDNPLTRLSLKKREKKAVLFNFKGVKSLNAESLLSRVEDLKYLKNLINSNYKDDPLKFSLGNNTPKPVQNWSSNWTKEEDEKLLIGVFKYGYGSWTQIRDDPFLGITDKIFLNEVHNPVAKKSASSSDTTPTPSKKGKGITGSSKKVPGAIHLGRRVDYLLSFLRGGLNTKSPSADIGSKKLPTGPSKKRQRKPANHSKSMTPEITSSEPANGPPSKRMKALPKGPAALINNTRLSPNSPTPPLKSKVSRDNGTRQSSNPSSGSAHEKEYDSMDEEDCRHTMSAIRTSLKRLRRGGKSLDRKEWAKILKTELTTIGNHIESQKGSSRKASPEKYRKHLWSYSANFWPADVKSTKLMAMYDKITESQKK
# Protein translocase subunit SecA (Escherichia coli (strain K12)), sequence (P10408 whole entry): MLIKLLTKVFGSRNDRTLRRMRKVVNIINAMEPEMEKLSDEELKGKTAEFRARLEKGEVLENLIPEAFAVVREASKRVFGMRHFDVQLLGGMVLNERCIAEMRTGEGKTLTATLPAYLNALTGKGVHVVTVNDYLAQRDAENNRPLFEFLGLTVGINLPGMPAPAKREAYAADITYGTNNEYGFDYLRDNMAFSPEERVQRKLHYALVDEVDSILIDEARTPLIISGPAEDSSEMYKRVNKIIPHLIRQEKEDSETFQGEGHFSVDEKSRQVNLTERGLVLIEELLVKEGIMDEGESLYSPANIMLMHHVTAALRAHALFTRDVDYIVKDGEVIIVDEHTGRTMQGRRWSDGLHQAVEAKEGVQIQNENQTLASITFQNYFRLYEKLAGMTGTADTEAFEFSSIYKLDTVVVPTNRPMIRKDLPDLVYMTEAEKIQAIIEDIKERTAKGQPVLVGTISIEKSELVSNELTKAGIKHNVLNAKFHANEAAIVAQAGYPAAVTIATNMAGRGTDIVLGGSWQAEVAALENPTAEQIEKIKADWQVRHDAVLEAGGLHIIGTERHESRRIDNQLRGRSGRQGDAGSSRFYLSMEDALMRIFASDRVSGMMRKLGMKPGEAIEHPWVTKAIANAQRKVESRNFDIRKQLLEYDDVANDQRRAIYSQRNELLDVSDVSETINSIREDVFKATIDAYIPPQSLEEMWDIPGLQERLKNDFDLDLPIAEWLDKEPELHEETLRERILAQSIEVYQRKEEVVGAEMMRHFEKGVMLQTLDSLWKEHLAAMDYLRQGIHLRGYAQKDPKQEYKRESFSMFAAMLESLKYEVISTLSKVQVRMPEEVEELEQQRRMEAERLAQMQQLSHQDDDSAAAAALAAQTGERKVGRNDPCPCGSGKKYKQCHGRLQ
# Sialic acid-binding Ig-like lectin 9 (Homo sapiens), sequence (Q9Y336 whole entry): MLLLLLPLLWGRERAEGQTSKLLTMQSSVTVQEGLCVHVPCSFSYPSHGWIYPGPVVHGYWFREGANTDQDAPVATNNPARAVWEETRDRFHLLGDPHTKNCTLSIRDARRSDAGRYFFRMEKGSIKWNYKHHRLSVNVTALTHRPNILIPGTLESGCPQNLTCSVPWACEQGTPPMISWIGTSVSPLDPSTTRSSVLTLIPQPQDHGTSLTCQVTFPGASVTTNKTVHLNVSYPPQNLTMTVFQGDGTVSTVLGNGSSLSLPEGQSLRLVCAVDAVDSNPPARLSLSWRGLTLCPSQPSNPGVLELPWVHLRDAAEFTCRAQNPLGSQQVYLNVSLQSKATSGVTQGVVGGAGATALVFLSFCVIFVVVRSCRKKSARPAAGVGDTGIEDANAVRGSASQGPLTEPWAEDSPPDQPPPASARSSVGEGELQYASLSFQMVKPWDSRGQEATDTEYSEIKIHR
Compound,Percent Effect [1] [%],Percent Effect [2] [%],Percent Effect [3] [%],Percent Effect (Trypanosoma cruzi) [%],Percent Effect [4] [%],Percent Effect [5] [%],Percent Effect (Homo sapiens) [%],Percent Effect [6] [%],Percent Effect [7] [%],Percent Effect [8] [%]
Fc1cnc(N2CCOCC3(CCCN(c4nncs4)C3)C2)nc1 (stereo not given),-8.43,6.49,-1.88,-2.63,-5.26,10.5,-23.8,1.58,7.69,0.128
Cc1nccc(CN2CC[C@H](Oc3cccc(F)c3)[C@@](C)(O)C2)n1,-2.64,14.7,6.31,-0.197,3.1,0.657,2.7,7.41,15,-17.3
NC(=O)N1CCC2(CC1)CN(Cc1cccnc1)C(=O)CO2,-0.758,11.7,1.96,-0.188,1.37,8.5,-22.1,10.6,15,-1.18
CCc1nc(C2CCCN2C(=O)c2ccoc2C)no1 (stereo not given),2.59,-2.56,10.5,0.469,5.74,2.3,17.4,-0.478,-18.1,0.101
Cc1ccc(C(=O)N2CCCC3(CCCC(=O)N3C)C2)cc1F (stereo not given),-2.74,19.5,-4.32,-1.5,4.11,14.5,5.96,7.73,10,-9.62
CCn1c(Cn2cncn2)nnc1C1CCN(Cc2ccc(C)o2)CC1,-6.62,5.41,5.22,3.78,2.45,9.07,5.52,4.79,14.6,-3.96
O=C(N1CCC(Nc2cccnn2)CC1)C1(c2ccc(F)cc2)CC1,-2.8,7.79,9.36,-1.68,-2.25,1.4,10.5,4.9,9.41,-1.2
COc1ccccc1CCN(C)C(=O)NC(C)c1nncn1C (stereo not given),-6.85,10.7,12.9,-1.21,0,16.2,-2.26,2.63,5.13,-8.54
CCNc1cc2c(nn1)CCN(C(=O)c1cc3nc(C)ccc3o1)C2,-8.41,13.3,11.1,9.04,-0.887,20.4,6.54,5.79,15.4,-6.95
COc1cccc(-n2nnc(C(=O)N3CCN(C)CC3C)c2C)c1 (stereo not given),1.69,25.6,-23.9,6.1,-2.46,13.4,27.9,3.35,22.9,12.3
COc1ccc(CN2CCC3(CC2)CCN(CC2CC2)C3=O)cc1,-3.5,19.5,0.146,-3.56,4.57,3.18,4.44,4.83,2.5,-2.76
O=C(NCC1CCSCC1)N(CCCO)C1CCc2ccccc21 (stereo not given),-1.28,8,-4.32,-4.02,-3.1,9.92,11,-0.526,0,-14.3
